Assay results reported in PubChem BioAssay AID602350 (Broad Institute, 2012).
Measured potencies and affinities stand elsewhere. Calls of active or inactive are those of the source.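 The calls were made as follows: active = absorbance falls by 30% or more versus neutral controls, with a potency fitted within twice the top valid dose; inconclusive = no clear call, values can overlap the other calls; inactive = change opposite to expected direction, plus the rest.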

target: Protein disulfide-isomerase (Homo sapiens) (UniProt P07237); assay: PDI inhibitors, insulin aggregation turbidity, dose response, biochemical, absorbance, cherry-picked samples (AID 602350); settings: recombinant PDI insulin aggregation, absorbance 650 nm, 90 min; series mostly up to 19.5 µM;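 also: 0% = neutral controls and -100% = rutin hydrate positive control wells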
Sequence (P07237 whole entry, looked up): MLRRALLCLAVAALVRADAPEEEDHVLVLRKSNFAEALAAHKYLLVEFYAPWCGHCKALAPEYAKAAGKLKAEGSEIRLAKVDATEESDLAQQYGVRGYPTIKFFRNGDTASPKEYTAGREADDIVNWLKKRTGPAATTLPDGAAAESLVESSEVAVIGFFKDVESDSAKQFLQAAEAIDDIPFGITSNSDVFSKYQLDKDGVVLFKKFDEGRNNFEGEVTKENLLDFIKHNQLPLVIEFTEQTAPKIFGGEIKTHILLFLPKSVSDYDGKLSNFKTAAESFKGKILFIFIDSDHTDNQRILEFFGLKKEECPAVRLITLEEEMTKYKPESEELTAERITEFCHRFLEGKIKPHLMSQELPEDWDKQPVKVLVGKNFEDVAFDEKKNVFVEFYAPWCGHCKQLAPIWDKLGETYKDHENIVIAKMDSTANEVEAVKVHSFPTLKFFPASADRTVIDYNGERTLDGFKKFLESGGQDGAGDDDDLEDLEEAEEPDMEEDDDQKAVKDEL

outcome, inactive:
CCCCNC(=O)N1CCN(C(=O)C2CCCO2)CC1 (centres undefined)
CC1(C)CC[C@]2(C(=O)O)CC[C@]3(C)C(=CC[C@@H]4[C@@]5(C)CC[C@H](O[C@@H]6O[C@H](C(=O)O)[C@@H](O)[C@H](O[C@@H]7OC[C@H](O)[C@H](O)[C@H]7O)[C@H]6O)C(C)(C)[C@@H]5CC[C@]43C)[C@@H]2C1
O=C(N/N=C/c1ccc(O)cc1)NC12CC3CC(CC(C3)C1)C2
COc1ccccc1NS(=O)(=O)c1cccc(C(=O)NCC2(N(C)C)CCCCC2)c1
Cc1cc(NC(=O)CSc2[nH]c(=O)cc(C(F)(F)F)c2C#N)no1
CCOC(=O)c1c(-c2ccccc2)oc2cc(Br)c(O)cc12
O=C(C[C@H]1C[C@H](C(=O)N2CCCCC2)[C@@]2(CCc3ccccc3)c3[nH]c4cc(-c5ccco5)ccc4c3CCN2C1=O)NCCC1=CCCCC1
O=C(CN(CCc1ccccc1)C(=O)CNS(=O)(=O)c1ccccc1)NCC1CCCO1 (centres undefined)
Cc1ccc(NC2(c3nnnn3CCOC(=O)Nc3ccc(Cl)cc3)CCCCC2)cc1
Cc1ccc2c(=O)n3c(nc2c1)C(Cc1ccc(O)cc1)NC(=O)c1cccnc1-3 (centres undefined)
CN(C)CCCN(C(=O)c1ccc(S(=O)(=O)N2CCc3ccccc32)cc1)c1nc2c(Cl)cccc2s1
O=C(O)c1ccccc1Cc1ccc(F)c2ccccc12
CCOC(=O)c1c(CN2CCOCC2)n(-c2ccccc2)c2ccc(O)cc12
CC1(C(=O)NS(=O)(=O)c2ccccc2Cl)CCN1C(=O)c1ccccc1CCc1ccccc1 (centres undefined)
C[C@H]1CN([C@@H](C)CO)C(=O)Cc2cc(NC(=O)Nc3ccccc3)ccc2O[C@H]1CN(C)Cc1ccccc1
O=S(=O)(c1cc(F)ccc1F)N1CCN(c2ncccn2)CC1
CCOc1cc(/C=C/C(=O)c2ccc(O)cc2)ccc1OCC(=O)N(C)C
COCc1[nH][nH]c(=O)c1C=Nc1ccc(F)cc1F
COC(=O)C(Cc1ccc(O)cc1)N1Cc2ccccc2C1=O (centres undefined)
Cc1ccc(S(=O)(=O)N(C)c2ccc(OC(=O)COc3ccccc3)cc2)cc1
COCC(=O)N(C)C1(c2nnnn2CCOC(=O)Nc2ccc(Cl)cc2)CCCC1
CCCCNC(=O)CCn1c(=O)c2ccccc2n(CC(=O)Nc2ccccc2OCC)c1=O
O=C(c1ccc(OCCN2CCCCC2)cc1)c1c(-c2ccc(O)cc2)sc2cc(O)ccc12
CN1C(=O)NC(c2ccccc2)C2=C1CN(c1cccc(C(F)(F)F)c1)C2=O (centres undefined)
COCCN(CC(=O)Nc1ccccc1C(F)(F)F)C(=O)/C=C/c1cc(Cl)c2c(c1)OCCO2
COc1ccc(/C(C)=N/NC(=O)CNC(=O)c2cccs2)cc1
COc1ccc(C2c3ccc(O)cc3Oc3ncn(Cc4ccco4)c(=N)c32)cc1OC (centres undefined)
C[C@H]1CN([C@@H](C)CO)C(=O)Cc2cc(NC(=O)Nc3ccccc3)ccc2O[C@@H]1CN(C)Cc1ccccc1
O=C1NC(Cc2ccc(O)cc2)c2nc3cc(Cl)ccc3c(=O)n2-c2ncccc21 (centres undefined)
CCOC(=O)C1(CCOc2ccccc2)CCN(Cc2ccc(O)cc2)CC1
CCN(CC(=O)Nc1ccc2c(c1)OCCO2)C(=O)CC1CCCC1
CC(=O)c1ccc(N2CCN(C(=O)c3ccc4[nH]c(C)c(C)c4c3)CC2)cc1
CCC(=O)Nc1ccc(-c2cc3ccccc3oc2=O)cc1
Cc1[nH][nH]c(=O)c1C(c1c(C)[nH][nH]c1=O)c1cn(Cc2ccccc2Cl)c2ccccc12
O=c1cc(CSc2nnnn2-c2ccc(O)cc2)nc2sccn12
CCCCNC(=O)Nc1ccon1
C[C@@H]1CN([C@@H](C)CO)C(=O)c2cccc(NS(C)(=O)=O)c2O[C@@H]1CN(C)Cc1ccc(Oc2ccccc2)cc1
COc1cccc(/C=C2\CCCCC2=O)c1

Activity change, negative = inhibition, inactive:
CC[C@]12c3[nH]c4cc(-c5ccco5)ccc4c3CCN1C(=O)[C@@H](CC(=O)NCCCOC)C[C@@H]2C(=O)N1CCN(C(=O)C2CC2)CC1 0.067% [at 2.1 µM]
